Our source for the activity change, negative = cytotoxicity and Potency values is PubChem BioAssay (NCATS).

Structures are written as SMILES. Results filed as inconclusive are left out. A call without a number means that no potency is given here. A number with no mark means an inactive call. The source made the active and inactive calls. Calls come from the whole dose curve; as a rule, active = well fitted cell-killing curve with a large enough effect; inconclusive = small, poorly fitted or top-dose-only effect, or effect the other way; inactive = flat fitted curve, though single readings scatter. Where a SMILES comes first, the peptide text is derived from it. The star is where a group is joined. PhAc = O=C(Cc1ccccc1)*

The subject of this assay is OV90. Briefly: Primary qHTS to identify gynecologic anti-cancer compounds using libraries of approved drugs and bioactive compounds (AID 1345084). Note: nearly all actives have a fitted effect of over 55% in size. To be noted: Gynecologic cancer cell panel viability, ATPlite luminescence, 48 h; series mostly up to 57.5 µM. The procedure, abridged: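 Luminescence from the ATPlite ATP-monitoring reagent indicates viable cell number; lower signal means cytotoxicity. Cells received compound 16 h after seeding and were exposed for 48 h across five concentrations.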
(qHTS replaces the single test concentration by a dilution series.)
`COC1CC(O[C@H]2CC[C@@]3(C)C(=CC[C@]4(O)C3[C@H](O)[C@@H](O)[C@]3(C)[C@@H]([C@H](C)O)CC[C@@]34O)C2)OC(C)C1OC1CC(OC)C(OC2CC(OC)C(OC3OC(C)C(OC4OC(CO)C(O)C(O)C4O)C(OC)C3O)C(C)O2)C(C)O1` (some centres not stated): the activity change, negative = cytotoxicity was -7.88% [at 11.6 µM].

For `C=C1CCC2[C@](C)(CO)CCC[C@@]2(C)[C@@H]1CCC1=CCOC1=O` (some centres not stated), the Potency entry is “inactive”. Still for that read-out and setting: for `C=C1CCC[C@]2(C)CC[C@@](O)(C(=C)C(=O)O)C[C@@H]12` the value was “inactive”; for `CC1CC(=O)[C@]2(O)C(C(=O)OCCc3ccc(O)cc3)=CO[C@@H](O[C@@H]3O[C@H](CO)[C@@H](O)[C@H](O)[C@H]3O)[C@H]12` (some centres not stated), “inactive”. Still for that read-out and setting: for `COC(=O)C1=COC(O[C@@H]2O[C@H](CO)[C@@H](O)[C@H](O)[C@H]2O)[C@@H]2[C@@](C)(O)[C@@H](OC(=O)/C=C/c3ccccc3)C[C@]12O` (some centres not stated) the value was “inactive”; for `CCC[C@H](N[C@@H](C)C(=O)N1[C@H](C(=O)O)C[C@@H]2CCCC[C@@H]21)C(=O)O`, “inactive”.

For the compound `CC1OC(OC2C(OC(=O)[C@]34CCC(C)(C)C[C@H]3C3=CCC5[C@@]6(C)CC[C@H](OC7OC(C(=O)O)C(O)C(O)C7O)C(C)(C)C6CC[C@@]5(C)[C@]3(C)CC4O)OC(CO)C2O)C(O)C(O)C1OC1OCC(O)C(O)C1O` (some centres not stated), the activity change, negative = cytotoxicity was -5.89% [at 11.6 µM]. `CCOC(=O)CNC(=O)[C@@H]1CCCN1C(=O)Cc1ccccc1` (PhAc-Pro-Gly-OEt): the Potency entry is “inactive”. Turning to `C/C(=C\CC[C@H](CO)[C@@H]1CC[C@]2(C)C3=C(CC[C@@]12C)[C@@]1(C)CCC(=O)C(C)(C)C1CC3)C(=O)O` (some centres not stated), the Potency result is “inactive”. Turning to `C=C1CCC2C(C)(C)CCC[C@]2(C)[C@H]1CC/C(C)=C/C(=O)O` (some centres not stated), the Potency result is “inactive”. The same measure, in the same setting: next, `COCC1OC(OC(C)(C)C2CCC3(C)C=C(C4CCC5C4(C)CC(O)C4OC(C(C)(C)O)CCC45C)CCC3O2)C(NC(C)=O)C(O)C1O` (configuration not stated): “inactive”; `C=C1CCC2[C@](C)(CCC[C@]2(C)C(=O)O)[C@H]1CC/C(C)=C/C(=O)OC` (some centres not stated): “inactive”; `COC(=O)c1c(CC=C(C)C)c(OC2OC(CO)C(O)C(O)C2O)c2ccccc2c1OC1OC(CO)C(O)C(O)C1O` (configuration not stated): “inactive”. The same measure, in the same setting: for `O=C(Cc1ccccc1)OC[C@H]1O[C@H](O[C@H]2O[C@H](CO)[C@@H](O)[C@H](O)[C@H]2O)[C@H](O)[C@@H](O)[C@@H]1O` the value was “inactive”. Regarding `CC1=C2C[C@H]3OC(=O)[C@H](O)[C@@]4(O)[C@@H](C)[C@@H](O)[C@H](O)C([C@@]2(C)[C@H](O)[C@@H](O)C1)[C@@]34C` (some centres not stated), the Potency entry was “inactive”.

As for `CC1CC(=O)C2=C(O1)OC1(C)CCC3C(C)(C)C4OC4C(=O)C3(C)C1C2` (configuration not stated), the Potency entry is “inactive”. `COc1ccnc(CCc2nc3ncccc3[nH]2)c1`: the Potency entry was “inactive”. The same measure, in the same setting: next, `C/C(=C/CO)CC[C@H]1[C@]2(C)C[C@H](O)CC(C)(C)[C@H]2CC[C@]1(C)O`: “inactive”. `COc1c2c(c(C)c3c1C(=O)OC3)OC1(C)CC(O)C34OC(O)(CCC3(C)C1C2)OC4(C)C` (configuration not stated): the Potency result is “inactive”.

Take `COC(=O)[C@]1(Cc2ccc(O)c(CC=C(C)C)c2)OC(=O)C(O)=C1c1ccc(O)cc1`: the Potency result is “inactive”. On the same count and under the same terms, for `COc1cnc(-c2ccc(Cn3c(CC(C)(C)C(=O)O)c(SC(C)(C)C)c4cc(OC[C@@H]5Cc6ccccc6N5C(C)=O)ccc43)cc2)nc1` the value was “inactive”. The same measure, in the same setting: next, `CCC(C)C(=O)O[C@H]1C[C@](C)(O)[C@]23OC(C)(C)[C@H](C[C@H](OC(=O)c4ccccc4)[C@]2(COC(C)=O)[C@H]1OC(=O)C(C)CC)[C@H]3OC(C)=O` (some centres not stated): “inactive”; `CC1CC2(O)OC(=O)C3=C2C(CCC3)[C@@]12C[C@@H](c1ccoc1)OC2=O` (some centres not stated): “inactive”. On to `COc1cc(C(C)=O)ccc1O[C@@H]1O[C@H](CO)[C@@H](O)[C@H](O)[C@H]1O`, for which the Potency result is “inactive”.

Regarding `COC(=O)C1=COC(OC2OC(CO)C(O)C(O)C2O)C2C(C)C(OC(C)=O)C(OC(=O)c3ccccc3)C12` (configuration not stated), the Potency entry was “inactive”.

Regarding `COc1ccnc2[nH]cc(C(=O)C(=O)N3CCN(C(=O)c4ccccc4)CC3C)c12` (configuration not stated), the Potency entry is “inactive”. `C[C@@H]1O[C@@H](O[C@H]2[C@H](O)[C@@H](O)[C@H](OC[C@H]3O[C@@H](OC(=O)[C@]45CCC(C)(C)C[C@H]4C4=CCC6[C@@]7(C)C[C@@H](O)[C@H](O)[C@@](C)(CO)C7[C@H](O)C[C@@]6(C)[C@]4(C)CC5)[C@H](O)[C@@H](O)[C@@H]3O)O[C@@H]2CO)[C@H](O)[C@H](O)[C@H]1O` (some centres not stated): the activity change, negative = cytotoxicity is -3.81% [at 11.6 µM].
